Rows were chosen to be rich in hits. Some 4% of all compounds tested hit in one or more screens of this group.
aDG glyco act: alpha-DG glycosylation activation; Pro5-aDG cells, alpha-DG glycosylation AlphaScreen (IIH6); 0% Pro5, 100% B10-LARGE cell signal; activation, % at 10 µM; hit rate 0.22% among 360,000; AID 624168;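 active means activation of at least 8% versus controls, or a plate z-score of at least 8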;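 further: Pro5 are CHO cells carrying HIG-tagged alpha-DG that lacks glycosylation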
FAS-TE inh: blocks the thioesterase domain of human fatty acid synthase; P49327; recombinant FAS-TE, OMFH fluorogenic substrate, fluorescence endpoint; inhibition, % at 15 µM; hit rate 0.67% among 360,000; AID 602261;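 active means compounds whose normalised, plate-corrected inhibition of enzyme fluorescence in the single-dose primary screen is 50% or more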
NR3A LBD binder: NR3A (human) ligand-binding domain modulation | Tm shift relative to glycine control, % at 25 µM | NR3A LBD differential scanning fluorimetry, Tm shift; 0% = protein alone, 100% = glycine-bound protein | hit rate 2.5% among 340,000;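 active means melting temperature shift of at least 10% of the positive control shift, at one fixed dose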
ADAM10 inh: inhibits human ADAM10; O14672; recombinant ADAM10, EDANS/DABCYL FRET peptide cleavage, 3 h; inhibition, % at 7 µM; hit rate 0.62% among 370,000;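 active means inhibition above a per-campaign cutoff equal to the mean of compounds falling between control-based bounds plus 3 SD, cut at about 20% in these data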
Target sequence (O14672 214-748 limits assumed): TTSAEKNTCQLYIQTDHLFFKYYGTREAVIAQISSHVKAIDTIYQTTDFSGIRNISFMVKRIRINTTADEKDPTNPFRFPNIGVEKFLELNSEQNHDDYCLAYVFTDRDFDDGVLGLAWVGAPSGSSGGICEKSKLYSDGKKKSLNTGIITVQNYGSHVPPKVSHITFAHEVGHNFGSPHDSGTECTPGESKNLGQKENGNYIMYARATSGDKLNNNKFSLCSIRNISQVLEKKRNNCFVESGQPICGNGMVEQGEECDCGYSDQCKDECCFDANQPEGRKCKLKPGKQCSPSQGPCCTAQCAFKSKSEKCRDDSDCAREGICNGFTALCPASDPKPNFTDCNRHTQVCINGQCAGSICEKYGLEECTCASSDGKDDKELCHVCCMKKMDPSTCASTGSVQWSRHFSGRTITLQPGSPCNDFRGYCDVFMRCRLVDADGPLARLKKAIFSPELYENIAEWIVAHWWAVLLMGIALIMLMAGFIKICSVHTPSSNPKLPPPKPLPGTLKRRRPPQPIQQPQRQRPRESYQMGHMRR
ADAM17 inh: inhibitors of human ADAM17; P78536; recombinant ADAM17, EDANS/DABCYL FRET peptide cleavage; inhibition, % at 6.95 µM; hit rate 0.83% among 370,000; AID 720648;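 active means inhibition above the mean of compounds lying between control limits plus 3 SD, set per campaign, cut at about 8.5% in these data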
Large screens that a line does not name were inactive.

CCOc1ccc(NC(=S)NNC(=S)Nc2cccc(C(F)(F)F)c2)cc1	NR3A LBD binder 20
Cc1ccc(Nc2nnc(SCC(=O)Nc3ncc(S(=O)(=O)c4ccc([N+](=O)[O-])cc4)s3)s2)cc1	NR3A LBD binder 16
NC(=O)c1ccsc1NC(=O)c1ccc(S(=O)(=O)N2CCCc3ccccc32)cc1	NR3A LBD binder 16
CCc1ccc(OCC(=O)NC(NC(=S)Nc2ccccc2C)C(Cl)(Cl)Cl)cc1 (configuration not stated)	NR3A LBD binder 15
C#CCOCCOCCOCCNc1nc(N2CCN(C(=O)[C@H]([C@@H](C)CC)n3cc(CCCN=C(N)N)nn3)CC2)nc(N2CCN(C(=O)[C@H](Cc3ccc(O)cc3)n3cc(CCO)nn3)CC2)n1	none
O=C(OC(C(=O)Nc1ccc([N+](=O)[O-])cc1Br)c1ccccc1)c1ccccc1 (configuration not stated)	none
O=[N+]([O-])c1ccc(NC(=S)NCCc2ccc(F)cc2)cc1	NR3A LBD binder 30.2
Cc1ccccc1NC(=O)C1CCC(=O)N1 (configuration not stated)	none
CCc1ccc(NC(=O)C(C)OC(=O)c2cc(=O)[nH]c3ccc(S(=O)(=O)Nc4ccc(F)cc4)cc23)cc1 (configuration not stated)	NR3A LBD binder 13
COc1ccc(N2CCN(c3cc(C)nc4ccc(OC)cc34)CC2)cc1	none
Cc1nc(C)c(-c2csc(Nc3ccc(F)cc3)n2)s1	NR3A LBD binder 15
C/C(=N\Nc1cc(C)nc(-c2ccccc2O)n1)c1ccccc1	NR3A LBD binder 13.9
COCCNC(=O)CN(C(=O)CCC(=O)Nc1cc(C)on1)c1cccc(C)c1C	none
O=C1CC(N(CCc2ccccc2)C(=S)Nc2ccccc2)C(=O)N1c1ccc(F)cc1 (configuration not stated)	NR3A LBD binder 27
O=C(CN1C(=O)c2ccccc2C1=O)Nc1ccccc1N1CCOCC1	none
COC(=O)[C@@]1(Cc2ccc(F)cc2)[C@H]2c3cc(C(=O)N4CCCC4)n(CCF)c3C[C@H]2CN1C(=O)c1ccccc1	none (no result: NR3A LBD binder)
C/C(=N\NC(=O)c1cccc(Cl)c1)c1cccc(NC(=O)C(C)C)c1	none
COc1cccc(/C=C2\SC(=S)NC2=O)c1OS(=O)(=O)c1ccc(NC(C)=O)cc1	none
O=C(c1ccc(NC(=S)Nc2ccc(Cl)c(Cl)c2)cc1)N1CCCC1	NR3A LBD binder 15
O=C(N/N=C/c1cn(-c2ccccc2)nc1-c1cccs1)c1ccc(Cl)cc1	NR3A LBD binder 27
CC(=O)Nc1nc2cc([N+](=O)[O-])ccc2s1	none
O=C(/C=C/c1ccccc1[N+](=O)[O-])Nc1ccccc1	none
CCc1nnc(NC(=O)c2ccc(Cl)c(S(=O)(=O)N3CCc4ccccc43)c2)s1	none
Cc1c(Cl)c([N+](=O)[O-])nn1CCCC(=O)Nc1cccc(O)c1	NR3A LBD binder 12
Oc1ccc(C[C@H]2CNC(=S)N2CCc2cc(C(F)(F)F)cc(C(F)(F)F)c2)cc1	NR3A LBD binder 31
CC(=C\c1ccccc1)/C=C1/SC(=S)N(CCCC(=O)O)C1=O	none
O=C(O)CN1C(=O)/C(=C/C=C/c2ccccc2)SC1=S	NR3A LBD binder 21
CCCCNc1ccc2c(c1)OC[C@@H](C)NS2(=O)=O	none (no result: aDG glyco act, FAS-TE inh, NR3A LBD binder)
COc1ccc(NC(=O)c2cc3ccccc3[nH]2)cc1	NR3A LBD binder 24
Cc1ccc([C@@H]2[C@@H]3C(=O)N(C)C(=O)[C@@H]3[C@@H]3C(=O)Nc4ccccc4C(=O)N23)cc1	none
Cc1ccc(S(=O)(=O)N2CCCC(C(=O)O)C2)s1 (configuration not stated)	none
Cc1cc(C)nc(NC(=O)c2csnn2)c1	none
O=C(Nc1ccc(/C=C/c2nc3ccccc3o2)cc1)c1cccc(C(F)(F)F)c1	NR3A LBD binder 17
c1ccc2nc(N3CCCC3)c(N3CCCC3)nc2c1	NR3A LBD binder 11
COC(=O)C(CC(C)C)NC(=O)c1ccc([N+](=O)[O-])cc1 (configuration not stated)	none
CNC(=S)N(Cc1ccc(OC)cc1)C1CC(=O)N(c2ccc(C(=O)OC)cc2)C1=O (configuration not stated)	none (no result: aDG glyco act, FAS-TE inh, NR3A LBD binder)
C=C(C)CN1C(=O)C(=O)N(CC(=C)C)C1=O	none (no result: aDG glyco act, FAS-TE inh)
O=C(NCc1ccccc1)[C@@H]1CCCN1C(=O)[C@H]1CCCN1C(=O)c1ccccc1	none (no result: aDG glyco act, FAS-TE inh, NR3A LBD binder)
C/C(=N/NC(=O)c1nnn(-c2nonc2N)c1-c1ccccc1)c1ccncc1	none
COc1ccc(S(=O)(=O)Nc2cc(C)ccc2OC)cc1C	NR3A LBD binder 12
COc1cc(NC(=O)c2ccc([N+](=O)[O-])o2)ccc1NC(=O)c1cccs1	NR3A LBD binder 24
CC(C)OCC1CC(CC(=O)Nc2ccc([N+](=O)[O-])cc2)C(=O)O1 (configuration not stated)	NR3A LBD binder 18
Oc1ccc(C[C@@H]2CNC(=S)N2CCc2cc(C(F)(F)F)cc(C(F)(F)F)c2)cc1	NR3A LBD binder 34
COc1ccc(CC(=O)NNC(=O)COc2ccc(C)cc2)cc1S(=O)(=O)N1CCOCC1	NR3A LBD binder 10.1

Screening data (PubChem)
